Measured values from PubChem BioAssay AID1255 (The Scripps Research Institute Molecular Screening Center, 2008).
Screen size: about 1,200 compounds; about 330 (28%) were called active. Not all results are given here. Unmarked numbers belong to inactive results. Rule as the data show it: active = inhibition above about 17%; inactive = the rest.

target: Neuropeptide Y receptor type 2 (Homo sapiens) (UniProt P49146); test: NPY-Y2 receptor antagonists, selectivity check, confirmation, counter-screen for NPY-Y1 antagonist project, HEK293-CNG cells, membrane potential fluorescence, triplicate (AID 1255); settings: antagonism, at 3.6 µM, stronger effect = higher value, cells given NPY, then isoproterenol;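 also: 0% = DMSO with agonist challenge and 100% = reference antagonist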
Sequence (P49146 whole entry, looked up): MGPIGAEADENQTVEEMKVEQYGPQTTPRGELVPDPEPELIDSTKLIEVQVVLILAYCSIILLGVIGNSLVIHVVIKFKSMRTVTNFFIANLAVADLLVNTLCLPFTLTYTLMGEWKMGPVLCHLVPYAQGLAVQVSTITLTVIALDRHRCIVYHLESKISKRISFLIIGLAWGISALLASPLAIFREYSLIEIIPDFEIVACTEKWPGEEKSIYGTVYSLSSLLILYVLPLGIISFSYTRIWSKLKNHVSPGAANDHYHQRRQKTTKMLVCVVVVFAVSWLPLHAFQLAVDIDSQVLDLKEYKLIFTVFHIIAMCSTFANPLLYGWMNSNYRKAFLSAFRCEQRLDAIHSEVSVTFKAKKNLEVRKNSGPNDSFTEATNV

SMILES | inhibition
O=C(NCCCN1CCOCC1)c1cnn2c(-c3ccccc3)cc(-c3ccccc3)nc12 | 18.8% (active)
CCCCn1nc(C(=O)N2CCc3ccccc32)c2ccccc2c1=O | 3.7%
CCOC(=O)c1nn(-c2cccc(C)c2)cc1C(=O)c1ccccc1 | 6.78%
CC(=O)N1CC(C)c2scc(C)[n+]2-c2ccccc21 (stereo not drawn) | 3.05%
CCCOc1ccc2c3c(c(=O)oc2c1OCCC)CCC3 | 15.6%
CC(=O)OC(C)C[N+](C)(C)C (stereo not drawn) | 12.9%
O=C(NCCc1ccc2c(c1)OCCO2)c1cc2ccccc2o1 | 14.6%
CC(C)Cn1cnc2c1c(=O)n(CC(O)c1ccccc1)c(=O)n2CC(C)C (stereo not drawn) | -0.53%
NC(N)=N/N=C/c1ccc(OCc2ccc(Cl)cc2Cl)cc1 | 30.3% (active)
CCN1CCN(CCNC(=O)c2ccc(/C=C3/Sc4ccccc4N(Cc4cccc(C)c4)C3=O)cc2)CC1 | 27% (active)
COc1cc2c(C(=O)N3CCN(C)CC3)c(CSc3ccccc3)n(C)c2cc1Br | 19.6% (active)
COC(=O)c1ccc(COC(=O)c2c(C)nn(Cc3ccccc3Cl)c2Cl)o1 | 8.24%
Cc1nc(-c2ccccc2)sc1C(=O)/C=C/c1ccccc1 | 16.5%
O=S(=O)(O)c1nc2ccccc2n1Cc1ccc(Cl)cc1 | 5.74%
Fc1ccc(-c2nnc(CSc3nnc(-c4ccc5c(c4)OCO5)o3)o2)cc1 | 9.04%
COC(=O)C1=C(Nc2ccc(C)cc2)C=C(C)C(C(=O)OC)C1c1ccc(F)cc1 (stereo not drawn) | 15.2%
Cc1ccc(C(=O)N/C(=C/c2ccc(-c3cccc([N+](=O)[O-])c3)o2)C(=O)NCCCN(C)C)cc1 | 13.8%
Cc1ccccc1Nc1scc(-c2ccc(Br)cc2)[n+]1-c1ccccc1C | 12.3%
O=C(CSc1nnnn1C1CCCC1)Nc1ccc2c(c1)OCCO2 | 7.69%
C/C(=N\NC(=S)NCc1ccccc1)c1ccc(Cl)cc1 | 5.13%
O=C(CN1CCN(c2ncc(C(F)(F)F)cc2Cl)CC1)Nc1ccc2c(c1)OCO2 | 18.4% (active)
CS(=O)(=O)N1CCCC(C(=O)N2CCOCC2)C1 (stereo not drawn) | 0.64%
COc1ccccc1C1C2=C(COC2=O)Nc2cc3c(cc21)OCO3 (stereo not drawn) | 10.6%

SMILES | inhibition
Cc1ccc(Cn2c(NC(=O)c3ccco3)nc3ccccc32)cc1 | 24.2% (active)
CCOC(=O)N1CCN(S(=O)(=O)c2ccc(C(=O)Nc3ccc(F)cc3F)cc2)CC1 | 10.3%
CCc1ccc(CNC(=O)C2CCCN(c3nc4ccccc4o3)C2)cc1 (stereo not drawn) | 11%
COc1ccc(C2Nc3ccccc3C(=O)N2Cc2ccccc2)cc1Cn1nnc2ccccc21 (stereo not drawn) | 8.37%
CC1CN(CCCOc2ccccc2-c2ccccc2)CC(C)O1 (stereo not drawn) | 6.39%
Cc1ccc(C(=O)C[n+]2cc(-c3ccccc3)n3c2CCCCC3)cc1 | 14.5%
CCC(=O)c1c[nH]c(C(=O)NCC2CCCO2)c1 (stereo not drawn) | 2.61%
Cc1cc(C(C)(C)C)oc1C(=O)N(CC(=O)NC1CCCC1)Cc1ccc(Cl)cc1 | 19.8% (active)
CCCCc1c(O)nc2n(c1=O)CCS2 | 2.74%
COc1ccc(C(c2nnnn2C2CCCCC2)N2CCN(c3ccccc3F)CC2)cc1 (stereo not drawn) | 10.2%
O=C(/C=C/c1ccco1)Nc1cccc(-c2nc3ccccc3[nH]2)c1 | 7.24%
Clc1ccccc1-c1cc(COc2ccc3ccccc3c2)no1 | 18.4% (active)
CCCC(=O)Nc1nc2ccc(NC(=O)c3c(F)c(F)c(OC)c(F)c3F)cc2s1 | 11.5%
CCCCCCCCn1c2c(c(=N)c3c1CCC3)CCCC2 | 44.6% (active)
CCCOC(=O)c1[nH]c2c(c1C)C(=O)CC(c1cccs1)C2 (stereo not drawn) | 16.7%
Cc1ccc(-c2cc(C(=O)N3CCc4ccccc4C3)no2)cc1 | 12.8%
OCC1(CCc2ccccc2)CCN(Cc2ccc3nsnc3c2)CC1 | 9.39%
Cc1ccc(N2C(=O)C3N=NN(CC(=O)N4N=C(c5cccc6ccccc56)CC4c4ccccc4)C3C2=O)cc1 (stereo not drawn) | 5.5%
O=C1c2cccnc2C(Nc2ccc(S(=O)(=O)N3CCCCCC3)cc2)N1Cc1ccccc1 (stereo not drawn) | 2.58%
COc1cccc(CNCCc2c[nH]c3ccccc23)c1OCc1ccccc1F | 16.7%
Cc1ccc(SCCC(=O)OCC(=O)Nc2ncc(Cl)cc2Cl)cc1 | 5.65%
O=C(CSc1nc2cc3c(cc2c(=O)n1CCC1=CCCCC1)OCO3)NCc1ccco1 | 2.11%
O=C(Cc1cccs1)N(CC1CCCO1)C1(C(=O)NC2CCCCC2)CCCCC1 (stereo not drawn) | 11.1%

SMILES | inhibition
O=C(c1cc(-c2ccc(O)cc2)on1)N1CCCc2ccccc21 | 2.92%
COc1ccc(C(=O)CSc2nnc(COc3ccccc3)n2Cc2ccco2)cc1 | 6.65%
CC(Oc1ccc2ccccc2c1)C(=O)NNC(=S)NC(=O)c1ccco1 (stereo not drawn) | 10.2%
CN(C)CCCCCN(C)Cc1cc2ccccc2o1 | 14.4%
OC(COCCC12CC3CC(CC(C3)C1)C2)CN1CCCCC1 (stereo not drawn) | 12.7%
Cc1ccc(/C=N/NC(=O)COc2ccccc2-c2ccccc2)cc1 | 28.1% (active)
CCS(=O)(=O)n1nc(-c2ccccc2)nc1SCc1ccccc1 | 13.4%
COc1ccccc1N1CCN(C(=O)CN(Cc2ccc(Cl)cc2)S(C)(=O)=O)CC1 | 3.69%
Cc1ccc2nc(-c3ccccn3)cc(C(=O)Nc3ccc4c(c3)OCO4)c2c1 | 25.5% (active)
CC(C)(C)NCc1cc(Br)ccc1OC1CCCC1 | 10.4%
c1ccc2c(NC3C4CC5CC(C4)CC3C5)nc(N3CCOCC3)nc2c1 (stereo not drawn) | 30.1% (active)
CC(Nc1nc(N2CCN(CCO)CC2)nc2ccccc12)c1ccccc1 (stereo not drawn) | 10.1%
c1ccc(-c2ccccc2OCCN2CCCCC2)cc1 | 6.63%
CCOC1CCCCC1NS(=O)(=O)c1ccc(Cl)cc1 (stereo not drawn) | 1.15%
Cc1cc(C)c2[nH]c(=O)c(CN(Cc3ccccc3)C(=S)NCCCN(C)C)cc2c1 | 26.7% (active)
COc1ccc(CCN(C(=O)COc2ccccc2)c2nc(-c3ccccc3)cs2)cc1OC | 17.3% (active)
Oc1ccc(-c2[nH]ncc2-c2nc3ccccc3s2)c(O)c1 | 3.58%
CCCCCCC(=O)Nc1nc(C)c(-c2csc(Nc3cccc(OC)c3)n2)s1 | 2.61%
COc1ccc(-c2[nH]nc(-c3ccccc3)c2-c2nc3ccccc3[nH]2)cc1 | 17%
CCCSc1nc(NCc2ccco2)c2c3c(sc2n1)COC(C)(CC)C3 (stereo not drawn) | 12.4%
CCOC(=O)CSc1nc2c(sc(=S)n2CCc2ccccc2)c(=O)n1Cc1ccco1 | 14.4%
COC(=O)c1ccc(C(NC(=O)OCc2ccccc2)/C(C)=C/[C@@H](C)C(=O)NCc2ccc(OC)c(OC)c2)cc1 (stereo partly drawn) | 12.9%
